# Shown is part of a subset that was picked to be rich in the strongest signals.
# B1: PX9961H-bth-557-24-557 (Bacteroides thetaiotaomicron) (protein)
# chain: EETRTEVEKKNYMNNAEEAKDVLLGVYRTNTLDAMYGYYLSILFNLGTDISQVEGSGNENFRIIPTNSFPTTQSEVQQTWAALYTGIYRANDFLERISNKIGSYTTTDKKLATLYIAEARALRGMFYFELVRRFGNVVLMTSTQMSNQNPATYVQSAPEKVYEYIEDDLLYACDILPYATDDQYRESNDYRFSKGAALGLLTKVYATWAGYPVKDESKWEAAAKTARILVESGKHGLLKDYEQLWKNTCNGTWDPTESLIEISFYSPTVSGNSDPVGRIGKWNGVKTTAIAGVRGSCAANVKVVHTFVLDWREDVSDIRRDLSIANYQYTDTKKSLWVAGASDTDESAAEKDADPTKAQKNKQNYTPAKWDIQKYVTTNSFINNDKSNVNWYFLRYADVLLLYAEALNEWKHGPDAEAYNAINAVRRRGYGNPSNTSACDLPQGLDETSFREAVRKERSYELSFEGHRRQDLIRWGIYYKTVQATAKELGYWWEGTGSPNYSVATYTEEGKHELFPIPQRDMDLCIQFNQNPKW
# Legend:
# Experiment in all cases: glycan array binding signal (z-score within array); higher = stronger binding
# Conditions in all cases: glycan notation: IUPAC condensed, linker removed
# [1] = target: Fuc(a1-2)Gal(b1-3)GlcNAc(b1-2)Man(a1-3)[Fuc(a1-2)Gal(b1-3)GlcNAc(b1-2)Man(a1-6)]Man(b1-4)GlcNAc(b1-4)GlcNAc
# Procedure, shortened: (§1)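 From the Consortium for Functional Glycomics database, 3228 arrays were curated, keeping only those whose protein sequence was available. Binding is given as a within-array Z-score averaged across arrays sharing a protein sequence and across linkers. Negative Z-scores can be read as non-binding.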
# [2] = target: Fuc(a1-2)Gal(b1-3)GlcNAc(b1-3)[Fuc(a1-2)Gal(b1-3)GlcNAc(b1-6)]GalNAc
# Procedure, shortened: as §1
# [3] = target: Fuc(a1-2)Gal(b1-4)GlcNAc(b1-6)GalNAc
# Procedure, shortened: as §1
# [4] = target: Fuc(a1-2)Gal(b1-4)GlcNAc6S
# Procedure, shortened: as §1
# [5] = target: Fuc(a1-2)Gal3S(b1-4)GlcNAc
# Procedure, shortened: as §1
# [6] = target: Fuc(a1-2)[Gal(a1-3)]Gal(b1-3)GalNAc
# Procedure, shortened: as §1
# [7] = target: Fuc(a1-2)[Gal(a1-3)]Gal(b1-4)GlcNAc
# Procedure, shortened: as §1
# [8] = target: Fuc(a1-2)[Gal(a1-3)]Gal(b1-4)[Fuc(a1-3)]GlcNAc
# Procedure, shortened: as §1
# [9] = target: Gal(a1-3)Gal(b1-3)GlcNAc(b1-2)Man(a1-3)[Gal(a1-3)Gal(b1-3)GlcNAc(b1-2)Man(a1-6)]Man(b1-4)GlcNAc(b1-4)GlcNAc
# Procedure, shortened: as §1
# [10] = target: Gal(a1-3)Gal(b1-3)[Fuc(a1-4)]GlcNAc(b1-2)Man(a1-3)[Gal(a1-3)Gal(b1-3)[Fuc(a1-4)]GlcNAc(b1-2)Man(a1-6)]Man(b1-4)GlcNAc(b1-4)GlcNAc
# Procedure, shortened: as §1
# Gal(a1-3)Gal(b1-4)Glc = target: Gal(a1-3)Gal(b1-4)Glc
# Procedure, shortened: as §1
# [11] = target: Gal(a1-4)Gal(b1-3)GlcNAc(b1-2)Man(a1-3)[Gal(a1-4)Gal(b1-3)GlcNAc(b1-2)Man(a1-6)]Man(b1-4)GlcNAc(b1-4)GlcNAc
# Procedure, shortened: as §1
# [12] = target: Gal(b1-3)GlcNAc(a1-6)Gal(b1-4)GlcNAc
# Procedure, shortened: as §1
# [13] = target: Gal(b1-3)GlcNAc(b1-2)Man(a1-3)[Gal(b1-3)GlcNAc(b1-2)Man(a1-6)]Man(b1-4)GlcNAc(b1-4)GlcNAc
# Procedure, shortened: as §1
# [14] = target: Gal(b1-3)[GlcNAc(b1-6)]GalNAc
# Procedure, shortened: as §1
# Gal(b1-4)GlcNAc(b1-2)Man = target: Gal(b1-4)GlcNAc(b1-2)Man
# Procedure, shortened: as §1
# [15] = target: Gal(b1-4)GlcNAc(b1-2)Man(a1-3)Man(b1-4)GlcNAc(b1-4)GlcNAc
# Procedure, shortened: as §1
# [16] = target: Gal(b1-4)GlcNAc(b1-2)Man(a1-3)[Gal(b1-4)GlcNAc(b1-2)Man(a1-6)]Man(b1-4)GlcNAc(b1-4)[Fuc(a1-6)]GlcNAc
# Procedure, shortened: as §1
# [17] = target: Gal(b1-4)GlcNAc(b1-3)Gal(b1-3)GalNAc
# Procedure, shortened: as §1
# [18] = target: Gal(b1-4)GlcNAc(b1-3)Gal(b1-4)GlcNAc(b1-2)Man(a1-3)[Gal(b1-4)GlcNAc(b1-3)Gal(b1-4)GlcNAc(b1-2)Man(a1-6)]Man(b1-4)GlcNAc(b1-4)GlcNAc
# Procedure, shortened: as §1
# [19] = target: Gal(b1-4)GlcNAc(b1-3)Gal(b1-4)GlcNAc(b1-2)[Gal(b1-4)GlcNAc(b1-3)Gal(b1-4)GlcNAc(b1-6)]Man(a1-6)[Gal(b1-4)GlcNAc(b1-3)Gal(b1-4)GlcNAc(b1-2)Man(a1-3)]Man(b1-4)GlcNAc(b1-4)[Fuc(a1-6)]GlcNAc
# Procedure, shortened: as §1
# [20] = target: Gal(b1-4)GlcNAc(b1-3)Gal(b1-4)GlcNAc(b1-3)Gal(b1-4)GlcNAc(b1-3)Gal(b1-4)GlcNAc(b1-3)Gal(b1-4)GlcNAc(b1-2)Man(a1-3)[Gal(b1-4)GlcNAc(b1-3)Gal(b1-4)GlcNAc(b1-3)Gal(b1-4)GlcNAc(b1-3)Gal(b1-4)GlcNAc(b1-3)Gal(b1-4)GlcNAc(b1-2)Man(a1-6)]Man(b1-4)GlcNAc(b1-4)GlcNAc
# Procedure, shortened: as §1
# [21] = target: Gal(b1-4)GlcNAc(b1-3)Gal(b1-4)GlcNAc(b1-3)Gal(b1-4)GlcNAc(b1-3)Gal(b1-4)GlcNAc(b1-3)Gal(b1-4)GlcNAc(b1-2)[Gal(b1-4)GlcNAc(b1-3)Gal(b1-4)GlcNAc(b1-3)Gal(b1-4)GlcNAc(b1-3)Gal(b1-4)GlcNAc(b1-3)Gal(b1-4)GlcNAc(b1-6)]Man(a1-6)[Gal(b1-4)GlcNAc(b1-3)Gal(b1-4)GlcNAc(b1-3)Gal(b1-4)GlcNAc(b1-3)Gal(b1-4)GlcNAc(b1-3)Gal(b1-4)GlcNAc(b1-2)Man(a1-3)]Man(b1-4)GlcNAc(b1-4)[Fuc(a1-6)]GlcNAc
# Procedure, shortened: as §1
# Gal6S(b1-4)GlcNAc = target: Gal6S(b1-4)GlcNAc
# Procedure, shortened: as §1
# GalNAc(b1-3)GlcNAc = target: GalNAc(b1-3)GlcNAc
# Procedure, shortened: as §1
# Glc(a1-6)Glc(a1-6)Glc = target: Glc(a1-6)Glc(a1-6)Glc
# Procedure, shortened: as §1
# GlcA(b1-3)Gal = target: GlcA(b1-3)Gal
# Procedure, shortened: as §1
# [22] = target: GlcNAc(b1-3)Gal(b1-4)GlcNAc(b1-3)Gal(b1-4)GlcNAc(b1-3)Gal(b1-4)GlcNAc(b1-2)Man(a1-3)[GlcNAc(b1-3)Gal(b1-4)GlcNAc(b1-3)Gal(b1-4)GlcNAc(b1-3)Gal(b1-4)GlcNAc(b1-2)Man(a1-6)]Man(b1-4)GlcNAc(b1-4)GlcNAc
# Procedure, shortened: as §1
# Kdn(a2-3)Gal(b1-4)Glc = target: Kdn(a2-3)Gal(b1-4)Glc
# Procedure, shortened: as §1
# Man(a1-6)Man = target: Man(a1-6)Man
# Procedure, shortened: as §1
# Man(b1-4)GlcNAc = target: Man(b1-4)GlcNAc
# Procedure, shortened: as §1
# [23] = target: Neu5Ac(a2-3)Gal(b1-3)GalNAc
# Procedure, shortened: as §1
# [24] = target: Neu5Ac(a2-3)Gal(b1-3)[Neu5Ac(a2-6)]GalNAc
# Procedure, shortened: as §1
# [25] = target: Neu5Ac(a2-3)Gal(b1-3)]Neu5Ac(a2-3)Gal(b1-4)]GlcNAc
# Procedure, shortened: as §1
# [26] = target: Neu5Ac(a2-3)Gal(b1-4)GlcNAc(b1-2)Man(a1-3)[Neu5Ac(a2-3)Gal(b1-4)GlcNAc(b1-2)Man(a1-6)]Man(b1-4)GlcNAc(b1-4)GlcNAc
# Procedure, shortened: as §1
# [27] = target: Neu5Ac(a2-3)Gal6S(b1-4)GlcNAc
# Procedure, shortened: as §1
# [28] = target: Neu5Ac(a2-3)[GalNAc(b1-4)]Gal(b1-4)GlcNAc
# Procedure, shortened: as §1
# [29] = target: Neu5Ac(a2-6)Gal(b1-4)GlcNAc(b1-3)Gal(b1-3)GlcNAc
# Procedure, shortened: as §1
# [30] = target: Neu5Ac(a2-6)Gal(b1-4)GlcNAc(b1-3)Gal(b1-4)GlcNAc(b1-2)Man(a1-3)[Neu5Ac(a2-6)Gal(b1-4)GlcNAc(b1-3)Gal(b1-4)GlcNAc(b1-2)Man(a1-6)]GalNAc
# Procedure, shortened: as §1
# [31] = target: Neu5Ac(a2-6)Gal(b1-4)GlcNAc(b1-3)Gal(b1-4)GlcNAc(b1-3)GalNAc
# Procedure, shortened: as §1
# [32] = target: Neu5Ac(a2-8)Neu5Gc(a2-3)Gal(b1-4)GlcNAc
# Procedure, shortened: as §1
# Neu5Gc(a2-3)Gal(b1-4)Glc = target: Neu5Gc(a2-3)Gal(b1-4)Glc
# Procedure, shortened: as §1
# [33] = target: Neu5Gc(a2-3)Gal(b1-4)[Fuc(a1-3)]GlcNAc
# Procedure, shortened: as §1
# [34] = target: Neu5Gc(b2-6)Gal(b1-4)GlcNAc
# Procedure, shortened: as §1
binder,measurement,setting,value
B1,glycan array binding signal (z-score),[1],3.58
same,glycan array binding signal (z-score),[2],-0.177
same,glycan array binding signal (z-score),[3],-0.051
same,glycan array binding signal (z-score),[4],-0.38
same,glycan array binding signal (z-score),[5],0.014
same,glycan array binding signal (z-score),[6],-0.242
same,glycan array binding signal (z-score),[7],-0.408
same,glycan array binding signal (z-score),[8],-0.18
same,glycan array binding signal (z-score),[9],4.31
same,glycan array binding signal (z-score),[10],-0.134
same,glycan array binding signal (z-score),Gal(a1-3)Gal(b1-4)Glc,-0.054
same,glycan array binding signal (z-score),[11],5.85
same,glycan array binding signal (z-score),[12],-0.025
same,glycan array binding signal (z-score),[13],5.54
same,glycan array binding signal (z-score),[14],-0.03
same,glycan array binding signal (z-score),Gal(b1-4)GlcNAc(b1-2)Man,-0.104
same,glycan array binding signal (z-score),[15],10.2
same,glycan array binding signal (z-score),[16],4.19
same,glycan array binding signal (z-score),[17],0.039
same,glycan array binding signal (z-score),[18],3.35
same,glycan array binding signal (z-score),[19],3.59
same,glycan array binding signal (z-score),[20],5.22
same,glycan array binding signal (z-score),[21],4.46
same,glycan array binding signal (z-score),Gal6S(b1-4)GlcNAc,-0.033
same,glycan array binding signal (z-score),GalNAc(b1-3)GlcNAc,-0.542
same,glycan array binding signal (z-score),Glc(a1-6)Glc(a1-6)Glc,-0.402
same,glycan array binding signal (z-score),GlcA(b1-3)Gal,-0.564
same,glycan array binding signal (z-score),[22],-0.299
same,glycan array binding signal (z-score),Kdn(a2-3)Gal(b1-4)Glc,-0.397
same,glycan array binding signal (z-score),Man(a1-6)Man,-0.064
same,glycan array binding signal (z-score),Man(b1-4)GlcNAc,-0.424
same,glycan array binding signal (z-score),[23],-0.207
same,glycan array binding signal (z-score),[24],-0.299
same,glycan array binding signal (z-score),[25],-0.127
same,glycan array binding signal (z-score),[26],-0.412
same,glycan array binding signal (z-score),[27],-0.532
same,glycan array binding signal (z-score),[28],-0.571
same,glycan array binding signal (z-score),[29],-0.166
same,glycan array binding signal (z-score),[30],0.218
same,glycan array binding signal (z-score),[31],-0.503
same,glycan array binding signal (z-score),[32],7.98
same,glycan array binding signal (z-score),Neu5Gc(a2-3)Gal(b1-4)Glc,-0.062
same,glycan array binding signal (z-score),[33],-0.313
same,glycan array binding signal (z-score),[34],-0.202

# Reference: the supplement of paper PMC8728848
